From the supplement of paper PMC7366291
Where a name gives a salt, the structure may show the parent alone. ± gives the standard deviation or the standard deviation of the averaged measurements.

Tests used:
Details in all cases: 25 µM; exposure: 24-48 hpf
[1] = system: Danio rerio Tg(wt1b:EGFP) embryo, pronephros; test: glomerular separation, fold change vs DMSO control; higher = glomeruli further apart (abnormal)
Method in brief: (§1)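 Each feature value is a fold change relative to the mean of same-day DMSO-treated embryos. Embryos of the Tg(wt1b:EGFP) zebrafish line, dechorionated, received 25 μM compound in 0.5% DMSO from 24 to 48 hpf at 28.5°C, in HEPES-buffered E3 with 0.003% PTU. Distances and angles were computed by a Fiji macro from 16 manually set reference points on maximum projections of dorsal pronephros images, and values beyond 2 SD of the feature mean were removed.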

[2] = system: Danio rerio Tg(wt1b:EGFP) embryo, pronephros; test: glomerular width (mean of left and right), fold change vs DMSO control; higher = wider glomerulus
Method in brief: as §1

[3] = system: Danio rerio Tg(wt1b:EGFP) embryo, pronephros; test: fraction of imaged embryos annotated as normal kidney; higher = less nephrotoxic; extreme values may be limits of the assay
Method in brief: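 The value given is the share of embryos in each treatment scored as having a normal kidney. To obtain it, dechorionated Tg(wt1b:EGFP) zebrafish embryos were treated from 24 to 48 hpf at 28.5°C with 25 μM compound in 0.5% DMSO, in 5 mM HEPES-buffered E3 with 0.003% PTU. Pronephroi were imaged by widefield fluorescence (470 nm, 10 z-slices), and every embryo was annotated by hand from maximum projections.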

[4] = system: Danio rerio Tg(wt1b:EGFP) embryo, pronephros; test: pronephric angle neck segment to proximal convoluted tubule (mean of left and right), fold change vs DMSO control; higher = larger pronephric angle
Method in brief: as §1

Row | Compound | glomerular separation [1] | glomerular width [2] | fraction of imaged embryos annotated as normal kidney [3] | pronephric angle neck segment [4]
1 | Fc1ccc(C(OCCN2CCN(CCCc3ccccc3)CC2)c2ccc(F)cc2)cc1 | 5.45 ± 2.3 | 0.737 ± 0.028 | 0 | 1.02 ± 0.097
2 | CC(NC(C)(C)C)C(=O)c1cccc(Cl)c1 (centres undefined) [Bupropion hydrochloride] | 0.797 ± 0.2 | 1.026 ± 0.0015 | 1 | 1.03 ± 0.011
3 | COc1ccc(CCN2CCC(Nc3nc4ccccc4n3Cc3ccc(F)cc3)CC2)cc1 [Astemizole] | 2.83 ± 2.3 | 0.777 ± 0.12 | 0.333 | 1.01 ± 0.022
4 | Clc1ccc(C(OCCN2CCCCC2)c2ccccc2)cc1 (centres undefined) [Cloperastine hydrochloride] | 0.819 ± 0.35 | 1.04 ± 0.069 | 0.917 | 0.994 ± 0.0094
5 | CCCC(C)C1(CC)C(=O)NC(=O)NC1=O (centres undefined) [Pentobarbital] | 1.63 ± 0.87 | 0.987 ± 0.044 | 0.667 | 1.214 ± 0.0019
6 | COc1cccc(C2(O)CCCCC2CN(C)C)c1 (centres undefined) [Tramadol hydrochloride] | 0.728 ± 0.23 | 0.989 ± 0.021 | 0.833 | 0.9988 ± 0.0034
7 | NCC1(CC(=O)O)CCCCC1 [Gabapentin] | 0.802 ± 0.29 | 0.9761 ± 0.0014 | 0.75 | 0.981 ± 0.016
8 | O=c1[nH]oc2c1CCNC2 [THIP Hydrochloride] | 0.923 ± 0.31 | 1.08 ± 0.012 | 0.917 | 0.961 ± 0.03
9 | C[C@@H]1CC[C@H]2[C@@H](C)C(=O)O[C@@H]3O[C@@]4(C)CC[C@@H]1[C@]32OO4 [Artemisinin] | 0.996 ± 0.38 | 0.9517 ± 0.0011 | 1 | 1.05 ± 0.054
10 | COc1ccc(C(=O)N2CCCC2=O)cc1 [Aniracetam] | 0.837 ± 0.17 | 1.06 ± 0.052 | 0.75 | 1.02 ± 0.019
11 | S=C(NC1CCCCC1)N1CCC(c2cnc[nH]2)CC1 [Thioperamide maleate] | 1.28 ± 0.6 | 0.974 ± 0.011 | 0.917 | 1.06 ± 0.013
12 | CCN(C)C(=O)Oc1cccc([C@H](C)N(C)C)c1 [Rivastigmine] | 1.1 ± 0.33 | 0.8935 ± 0.007 | 0.917 | 0.9906 ± 0.0047
13 | C[C@]12CC[C@H](O)C[C@@H]1CC[C@@H]1[C@@H]2CC[C@]2(C)C(=O)CC[C@@H]12 [Epiandrosterone] | 1.72 ± 0.71 | 0.905 ± 0.061 | 0.417 | 1.04 ± 0.022
14 | C[C@]12CCC(=O)C=C1C=C[C@@H]1[C@@H]2CC[C@@]2(C)[C@H]1CC[C@@]2(O)CCC(=O)O [Canrenoic acid potassium salt] | 1.07 ± 0.36 | 1.03 ± 0.033 | 0.455 | 0.97 ± 0.046
15 | C#C[C@]1(O)CC[C@H]2[C@@H]3CCC4=CC(=O)CC[C@]4(C)[C@H]3CC[C@@]21C [Ethisterone] | 0.918 ± 0.23 | 1.06 ± 0.071 | 0.909 | 1.065 ± 0.002
16 | C[C@]12CC[C@H]3[C@@H](CCC4=CC(=O)CC[C@@H]43)[C@@H]1CC[C@@H]2O [Nandrolone] | 1.02 ± 0.42 | 0.8978 ± 0.0049 | 0.833 | 0.95 ± 0.015
17 | CCC(=O)O[C@H]1CC[C@H]2[C@@H]3CCC4=CC(=O)CC[C@]4(C)[C@H]3CC[C@]12C [Testosterone propionate] | 1.12 ± 0.46 | 1.03 ± 0.035 | 0.75 | 0.9686 ± 0.0074
18 | C[C@]12Cc3c[nH]nc3C[C@@H]1CC[C@@H]1[C@@H]2CC[C@@]2(C)[C@H]1CC[C@]2(C)O [Stanozolol] | 1.31 ± 0.44 | 1.03 ± 0.076 | 0.75 | 1.01 ± 0.085
19 | CCC1=C[C@H]2CN3CCc4c([nH]c5ccccc45)[C@](C(=O)OC)(C2)[C@H]13 [Catharanthine] | 0.982 ± 0.32 | 1.07 ± 0.1 | 0.833 | 1 ± 0.032
20 | C[C@]12CC[C@H](O)C[C@H]1CC[C@@H]1[C@@H]2CC[C@]2(C)[C@@H](C3=CC(=O)OC3)CC[C@]12O [Digitoxigenin] | 1.38 ± 0.71 | 1.0869 ± 0.00048 | 0.667 | 1.03 ± 0.066
21 | C(#CCN1CCCC1)CN1CCCC1 [Tremorine dihydrochloride] | 1.25 ± 0.52 | 0.9472 ± 0.008 | 0.75 | 1.03 ± 0.015
22 | C[C@]12CCC(=O)C=C1CC[C@@H]1[C@@H]2C(=O)C[C@]2(C)C(=O)CC[C@@H]12 [Adrenosterone] | 0.651 ± 0.16 | 1.005 ± 0.0024 | 1 | 0.958 ± 0.021
23 | C[C@@H]1CN([C@H]2CC[C@](C#N)(c3ccc(F)cc3)CC2)CC[C@]1(C(=O)O)c1ccccc1 [Levocabastine hydrochloride] | 1.19 ± 0.32 | 1.06 ± 0.034 | 0.917 | 0.959 ± 0.011

Row | Compound | glomerular separation [1] | glomerular width [2] | fraction of imaged embryos annotated as normal kidney [3] | pronephric angle neck segment [4]
24 | C[C@@H]1O[C@@H](O[C@@H]2C=C3CC[C@@H]4[C@H](CC[C@]5(C)[C@@H](c6ccc(=O)oc6)CC[C@]45O)[C@@]3(C)CC2)[C@H](O)[C@H](O)[C@H]1O [Proscillaridin A] | 3.66 ± 1.1 | 0.716 ± 0.029 | 0 | 1.2604 ± 0.00066
25 | CCCN1C[C@H](CSC)C[C@@H]2c3cccc4[nH]cc(c34)C[C@H]21 [Pergolide mesylate] | 1.26 ± 0.37 | 1.01 ± 0.019 | 1 | 0.997 ± 0.029
26 | CCC1(c2ccc(N)cc2)CCC(=O)NC1=O (centres undefined) [Glutethimide, para-amino] | 1.05 ± 0.27 | 1.04 ± 0.036 | 0.667 | 1.05 ± 0.021
27 | CC(Cc1ccccc1)NCCC(c1ccccc1)c1ccccc1 (centres undefined) [Prenylamine lactate] | 1.05 ± 0.22 | 1.07 ± 0.071 | 0.727 | 0.953 ± 0.032
28 | CC(Cc1ccc(O)cc1)NCC(O)c1cc(O)cc(O)c1 (centres undefined) [Fenoterol hydrobromide] | 1.33 ± 0.53 | 1.051 ± 0.0075 | 1 | 0.916 ± 0.028
29 | COc1cc2c(c(OC)c1OC)-c1ccc(OC)c(=O)cc1[C@@H](NC(C)=O)CC2 [Colchicine] | 1.2 ± 0.47 | 0.827 ± 0.047 | 0.667 | 1.06 ± 0.044
30 | C[N+](C)(C)CCCCCCCCCC[N+](C)(C)C [Decamethonium bromide] | 1.04 ± 0.55 | 1.01 ± 0.041 | 0.727 | 1.02 ± 0.021
31 | C[C@@H]1C[C@@H]([C@H](O)CC2CC(=O)NC(=O)C2)C(=O)[C@@H](C)C1 [Cycloheximide] | 0.972 ± 0.45 | 0.604 ± 0.14 | 0.2 | 1.73 ± 0.19
32 | C[C@H](N)[C@H](O)c1ccc(O)c(O)c1 [Levonordefrin] | 1.13 ± 0.33 | 1.04 ± 0.016 | 0.667 | 0.982 ± 0.012
33 | CCN[C@@H](C)Cc1cccc(C(F)(F)F)c1 [Dexfenfluramine hydrochloride] | 0.736 ± 0.23 | 1.04 ± 0.037 | 0.917 | 1.01 ± 0.03
34 | CN1C(=O)CCS(=O)(=O)C1c1ccc(Cl)cc1 (centres undefined) [Chlormezanone] | 1.15 ± 0.46 | 1.05 ± 0.11 | 0.545 | 0.989 ± 0.059
35 | CC(C)N(CCC(C(N)=O)(c1ccccc1)c1ccccn1)C(C)C (centres undefined) [Disopyramide] | 0.9 ± 0.32 | 1.09 ± 0.086 | 0.667 | 1.05 ± 0.038
36 | CN1C[C@H](CNC(=O)OCc2ccccc2)C[C@@H]2c3cccc4c3c(cn4C)C[C@H]21 [Metergoline] | 0.977 ± 0.48 | 0.9966 ± 0.0098 | 1 | 0.9894 ± 0.0045
37 | O=P1(N(CCCl)CCCl)NCCCO1 (centres undefined) [Cyclophosphamide] | 0.894 ± 0.2 | 0.913 ± 0.0021 | 0.75 | 1.09 ± 0.028
38 | C[N+]1(C)[C@@H]2CC[C@H]1C[C@@H](OC(=O)C(CO)c1ccccc1)C2 (some centres undefined) [Methylatropine nitrate] | 1.01 ± 0.39 | 0.936 ± 0.028 | 0.917 | 1.06 ± 0.017
39 | C=C1C[C@@H]2[C@H](CC[C@]3(C)C(=O)CC[C@@H]23)[C@@]2(C)C=CC(=O)C=C12 [Exemestane] | 0.893 ± 0.38 | 0.932 ± 0.065 | 0.727 | 1.25 ± 0.036
40 | CN(C)C(=O)Oc1cccc([N+](C)(C)C)c1 [Neostigmine bromide] | 0.984 ± 0.28 | 0.859 ± 0.034 | 0.667 | 1.09 ± 0.053
41 | O=c1[nH]c2ccccc2n1CCCN1CCC(n2c(=O)[nH]c3cc(Cl)ccc32)CC1 [Domperidone] | 0.857 ± 0.34 | 1.03 ± 0.08 | 0.818 | 0.963 ± 0.041
42 | NC(=O)OCCCc1ccccc1 [Phenprobamate] | 0.999 ± 0.4 | 1.03 ± 0.022 | 0.75 | 1.01 ± 0.05
43 | CCC1(C)CC(=O)NC(=O)C1 [Bemegride] | 0.891 ± 0.28 | 0.997 ± 0.013 | 0.75 | 0.968 ± 0.027
44 | CC1OC(OC2/C=C/C=C/C=C/C=C/CC/C=C/C=C/[C@H](C)[C@@H](O)[C@@H](C)[C@H](C)OC(=O)CC(O)CC(O)CC(O)CCC(O)C(O)C[C@]3(O)CC(O)C(C(=O)O)C(C2)O3)C(O)C(N)C1O (some centres undefined) [Nystatine] | 0.778 ± 0.16 | 0.994 ± 0.05 | 1 | 1.05 ± 0.053
45 | C[C@]12CC[C@H](O)C[C@H]1CC[C@@H]1[C@@H]2C[C@@H](O)[C@]2(C)[C@@H](C3=CC(=O)OC3)CC[C@]12O [Digoxigenin] | 0.711 ± 0.21 | 0.994 ± 0.017 | 0.917 | 0.9639 ± 0.0077
46 | CN(C)C(=O)Oc1cc(OC(=O)N(C)C)cc(C(O)CNC(C)(C)C)c1 (centres undefined) [Bambuterol hydrochloride] | 0.925 ± 0.31 | 0.915 ± 0.035 | 1 | 1.01 ± 0.021
